Records with an inconclusive call do not appear. Calls of active or inactive are those of the source. Unless noted, calls come from the whole dose curve; as a rule, active = well fitted curve in the direction sought with a large enough effect; inconclusive = small, poorly fitted or top-dose-only effect, or another doubt; inactive = no such curve, though single readings can be large; an effect the other way counts as inactive or inconclusive.
Tests used:
[1] = qHTS for compounds that reverse cellular toxicity of Amyloid beta (A-beta) peptide in yeast: LOPAC Validation Assay (AID 720559);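 note: plate controls were DMSO for no effect and equimolar ferric chloride plus clioquinol rescue for full effect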
Method in brief: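 OD600 growth readout after 48 hr at 30 C; A-beta-toxic yeast plus pinned compounds in medium. Normalization: DMSO = negative, equimolar FeCl3 + clioquinol = positive.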

[2] = qHTS for Activators of Parkin Expression: LOPAC Validation Assay (FLuc Reporter) (AID 720573;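 note: 0% = DMSO and 100% = positive control compounds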)
Method in brief: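 FLuc luminescence read-out from a neuronal line expressing a Parkin-promoter-driven coincidence reporter. Cells treated 24 h at 37 C, 5% CO2 with compounds at 7 concentrations; signal increase normalized to DMSO and positive control.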

[3] = molecular target: T1, Hexokinase-4 (Homo sapiens) + Glucokinase regulatory protein (Homo sapiens) (UniProt P35557+Q14397); assay: qHTS assay for inhibitors of recombinant human GCK-GKRP interaction: Diaphorase-coupled assay (AID 743205)
T1 sequence (P35557 whole entry, looked up): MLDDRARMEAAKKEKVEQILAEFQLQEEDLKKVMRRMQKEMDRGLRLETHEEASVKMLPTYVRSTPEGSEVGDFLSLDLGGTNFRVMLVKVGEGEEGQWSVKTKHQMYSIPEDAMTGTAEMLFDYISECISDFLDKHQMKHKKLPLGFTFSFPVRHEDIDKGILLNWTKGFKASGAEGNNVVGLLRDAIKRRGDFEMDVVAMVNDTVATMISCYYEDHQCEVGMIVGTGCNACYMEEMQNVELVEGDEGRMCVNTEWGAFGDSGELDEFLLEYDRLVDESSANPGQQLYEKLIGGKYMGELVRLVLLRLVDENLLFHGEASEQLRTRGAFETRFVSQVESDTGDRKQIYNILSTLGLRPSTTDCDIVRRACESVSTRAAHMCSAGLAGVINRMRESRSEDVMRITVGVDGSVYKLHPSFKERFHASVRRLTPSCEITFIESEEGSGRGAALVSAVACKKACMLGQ
T1 sequence (Q14397 whole entry, looked up): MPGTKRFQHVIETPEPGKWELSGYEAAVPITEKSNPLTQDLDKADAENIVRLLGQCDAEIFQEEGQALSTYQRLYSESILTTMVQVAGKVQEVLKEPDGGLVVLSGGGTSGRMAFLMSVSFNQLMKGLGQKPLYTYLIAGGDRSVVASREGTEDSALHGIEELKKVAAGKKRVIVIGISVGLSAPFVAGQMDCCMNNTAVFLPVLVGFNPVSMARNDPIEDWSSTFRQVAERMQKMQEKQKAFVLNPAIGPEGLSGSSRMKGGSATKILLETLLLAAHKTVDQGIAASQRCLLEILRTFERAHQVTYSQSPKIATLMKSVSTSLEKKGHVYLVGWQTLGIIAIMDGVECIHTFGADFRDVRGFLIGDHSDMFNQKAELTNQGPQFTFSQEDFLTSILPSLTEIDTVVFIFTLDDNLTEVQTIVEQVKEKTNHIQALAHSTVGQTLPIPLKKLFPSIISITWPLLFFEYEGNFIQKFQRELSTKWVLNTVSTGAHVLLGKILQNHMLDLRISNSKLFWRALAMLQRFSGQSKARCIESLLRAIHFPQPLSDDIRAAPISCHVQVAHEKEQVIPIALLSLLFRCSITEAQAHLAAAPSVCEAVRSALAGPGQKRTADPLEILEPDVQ
Method in brief: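 Resorufin fluorescence (525/590 nm), read each minute over 30 min, reports GCK activity coupled via G6PDH and diaphorase. Reaction: 10 nM GST-GCK, 10 nM FLAG-GKRP, 5 mM glucose, 0.4 mM ATP, 0.15 mM NADP+, 0.1 mM resazurin.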

[4] = molecular target: T1, Hexokinase-4 (Homo sapiens) + Glucokinase regulatory protein (Homo sapiens); assay: qHTS assay for inhibitors of recombinant human GCK-GKRP interaction: ADP-Glo assay (AID 743206);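 note: plate controls were DMSO plus enzyme for no effect and no enzyme for full effect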
Method in brief: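 Pin-transferred compounds meet a 15 nM GST-GCK/15 nM FLAG-GKRP/2 uM S6P mix (dispense concentrations). ATP is then added to 0.4 mM final with 5 mM glucose, and the reaction runs 60 min at room temperature. ADP is quantified luminescently.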

[5] = molecular target: T1, Hexokinase-4 (Homo sapiens) + Glucokinase regulatory protein (Homo sapiens); assay: qHTS assay for inhibitors of recombinant human GCK-GKRP interaction: HTRF assay (AID 743207);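 note: 0% = DMSO with GCK present and -100% = DMSO wells lacking GCK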
Method in brief: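 HTRF read-out (ex 320 nm; 615/665 nm emission) after 60 min RT equilibration of 5 nM GST-GCK, 5 nM FLAG-GKRP, 2 uM S6P, compound and anti-FLAG/anti-GST detection antibodies; signal normalized between DMSO wells with and without GCK.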

[6] = qHTS Assay for Identifying Gametocytocidal Compounds (AID 743244);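 note: % is set by controls: 0 for no effect and ±100 for the full control effect; actives lower the fluorescent signal which means gametocytes are killed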; settings: P. falciparum 3D7 stage III-V gametocytes, alamarBlue, 72 h; max response: stronger effect = lower value
Method in brief: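 Late gametocytes (III–V), P. falciparum 3D7; 72 h drug, then 24 h alamarBlue; resazurin reduction read by fluorescence.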

[7] = qHTS for Activators of Parkin Expression: LOPAC Validation Assay (NLuc Reporter) (AID 720572;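 note: 0% = DMSO and 100% = positive control compound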)
Method in brief: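 Cells harboring the Parkin-promoter coincidence reporter were treated for 24 h at seven concentrations. NLuc output was measured sequentially after the FLuc channel and scaled between DMSO and positive control values.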

[8] = qHTS assay for small molecule agonists of the antioxidant response element (ARE) signaling pathway measured by Nrf2-dependant transcriptional activity - cell viability counter screen (AID 720653; active = well fitted curve in the direction sought with a large enough effect in the repeat runs; an effect the other way counts as inactive or inconclusive; note: % is set by controls: 0 for no effect and ±100 for the full control effect); settings: ARE-bla HepG2 viability, CellTiter-Glo ATP luminescence, 16 h; stronger effect = lower value
Method in brief: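 ARE-bla HepG2 cells (2,000/well) rested 5 hrs at 37C/5% CO2, then exposed to compounds in DMSO for 16 hrs. Viability was read in the same wells as intracellular ATP by luminescence, 30 min at room temperature after reagent addition.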

[9] = qHTS assay for cell viability of HEK293 cells (AID 743288); settings: ATP luminescence (CellTiter-Glo), 18 h; max response: stronger effect = lower value; note: % is set by controls: 0 for no effect and ±100 for the full control effect; nearly all actives have a fitted effect of over 50% in size
Method in brief: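 ATP luminescence (CellTiter-Glo) reports metabolically competent cell number after parental HEK293 cells, 2,000/well, were treated with DMSO-dissolved compounds for 18 h at 37 C; reagent incubation 30 min, room temperature.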

[10] = qHTS assay for cell viability of the p53RE-bla HCT-116 cell line (AID 743292); note: % is set by controls: 0 for no effect and ±100 for the full control effect; nearly all actives have a fitted effect of over 55% in size
Method in brief: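 Intracellular ATP of p53RE-bla HCT-116 cells measured by luciferase luminescence following 16 h compound incubation at 37 C; DMSO-only wells served as vehicle controls.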

NC(=O)CC[C@H](N)C(=O)O
inactive: outcome [1] | Potency [2] | Potency [3] | Potency [4] | Potency [5] | max response [6] -4.4%

CC(C)C[C@H](NC(=O)[C@H](O)[C@H](N)Cc1ccccc1)C(=O)O
inactive: outcome [1] | Potency [7] | Potency [2] | Potency [3] | Potency [4] | Potency [5] | max response [6] 2.38%

CC(=O)SC1CC2=CC(=O)CC[C@]2(C)C2CC[C@@]3(C)C(CC[C@@]34CCC(=O)O4)C12 (some centres not stated)
inactive: outcome [1] | Potency [3] | Potency [4] | Potency [5] | max response [6] 7.64%

CC(=O)[C@H]1CCC2C3CC=C4C[C@@H](OS(=O)(=O)O)CC[C@]4(C)C3CC[C@@]21C (some centres not stated)
inactive: Potency [7] | Potency [2] | Potency [3] | Potency [4] | Potency [5] | max response [6] 21.2%

c1ccc2c(c1)CC(N1CCN(c3cccc4c3OCCO4)CC1)C2
inactive: Potency [7] | Potency [2] | Potency [3] | Potency [4] | Potency [5] | max response [6] 9.97%

O=C(O)Cc1c[nH]c2ccc(O)cc12
inactive: Potency [7] | Potency [2] | Potency [3] | Potency [4] | Potency [5] | max response [6] -2.34%

CCCn1c(=O)c2[nH]c(-c3ccc(S(=O)(=O)O)cc3)nc2n(CCC)c1=O
inactive: Potency [7] | Potency [2] | Potency [3] | Potency [4] | Potency [5] | max response [6] 27.3%

O=c1onc2n1-c1cc(Br)ccc1OC2
inactive: outcome [1] | Potency [7] | Potency [2] | Potency [3] | Potency [4] | Potency [5] | max response [6] 20.4%

COc1ccc(-c2cc3ncc(C)n3c(Nc3ncccc3C(N)=O)n2)cc1OC
inactive: outcome [1] | Potency [7] | Potency [2] | Potency [3] | Potency [4] | max response [6] 12.4%

Nc1nc2ccc(Cl)cc2c2nc(-c3ccco3)nn12
inactive: outcome [1] | Potency [2] | Potency [3] | Potency [4] | Potency [5] | max response [6] -3.79%

N=C(N)c1ccccc1
inactive: outcome [1] | Potency [2] | Potency [3] | Potency [4]

Cc1nc2c(OCc3ccccc3)cccn2c1CC#N
inactive: outcome [1] | Potency [2] | Potency [3] | Potency [4] | Potency [5] | max response [6] 18.4%

Cc1nc(N=Nc2cc(S(=O)(=O)O)c3cc([N+](=O)[O-])cc(S(=O)(=O)O)c3c2)c(COP(=O)(O)O)c(C=O)c1O
inactive: outcome [1] | Potency [7] | Potency [2] | Potency [3] | Potency [4] | max response [6] -2.01%

CCCCCCCC/C=C\CCCCCCCC(=O)NCCc1ccc(O)c(O)c1
inactive: Potency [2] | Potency [3] | Potency [4] | Potency [5] | max response [6] 7.46%

NCC(O)C1CCCCCCC1 (configuration not stated)
inactive: outcome [1] | Potency [7] | Potency [2] | Potency [3] | Potency [4] | max response [6] 18.9%

NC(N)=NC(N)=Nc1ccccc1
inactive: outcome [1] | Potency [7] | Potency [2] | Potency [3] | Potency [4] | Potency [5] | max response [6] 28.5%

NCC(O)(CS(=O)(=O)O)c1ccc(Cl)cc1 (configuration not stated)
inactive: outcome [1] | Potency [2] | Potency [3] | Potency [4] | Potency [5] | max response [6] -5.75%

CC(C)(C)NCC(O)COc1cccc2[nH]c(=O)[nH]c12 (configuration not stated)
inactive: outcome [1] | Potency [7] | Potency [2] | Potency [3] | Potency [4] | Potency [5] | max response [6] 25.5%

CC[N+](CC)(CC)CC(=O)Nc1c(C)cccc1C
inactive: outcome [1] | Potency [7] | Potency [2] | Potency [3] | Potency [4] | max response [6] 14.2%

OC1(c2ccc(Cl)cc2)CCN(Cc2c[nH]c3ccccc23)CC1
inactive: outcome [1] | Potency [2] | Potency [3] | Potency [4] | Potency [5]

COC(=O)C1=C(C)NC(C)=C([N+](=O)[O-])C1c1ccccc1C(F)(F)F (configuration not stated)
inactive: outcome [1] | Potency [2] | Potency [3] | Potency [4] | Potency [5] | max response [6] 19.5%

CCCCCCCCCCCCCCSCC(=O)O
inactive: Potency [7] | Potency [2] | max response [8] 2.74% | Potency [3] | Potency [4] | Potency [5] | max response [9] -15% | Potency [10]

O=C(O)c1cccnc1C(=O)O
inactive: outcome [1] | Potency [7] | Potency [2] | Potency [3] | Potency [4] | Potency [5] | max response [6] 4.44%

NC(N)=NC(N)=Nc1cccc(Cl)c1
inactive: Potency [2] | Potency [3] | Potency [4] | Potency [5] | max response [6] 35.4%

Nc1nc2c(cnn2CCc2ccccc2)c2nc(-c3ccco3)nn12
inactive: outcome [1] | Potency [7] | Potency [3] | Potency [4] | Potency [5] | max response [6] -5.77%

CCCCCCC(=O)OC1CC(C)(C)NC(C)(C)C1
inactive: outcome [1] | Potency [7] | Potency [2] | Potency [3] | Potency [4] | max response [6] -4.67%

O=C(O)c1ccccc1Nc1cccc(OCc2ccc3ccccc3n2)c1
inactive: outcome [1] | Potency [2] | Potency [3] | Potency [4] | max response [6] 1.28%

— PubChem BioAssay (NCATS)
